GLP1R cytotox = qHTS of GLP-1 Receptor Inverse Agonists: Cytotox Screen. HEK293 cAMP-luciferase reporter cells, luminescence, 24 h. Potency, µM (top dose mostly 38.3 µM), inactives show at the top dose activity change, negative = inhibition, hits mostly inhibitors. 410,000 tested, 0.13% active;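 note: loss of luciferase light is scored as toxicity; % is set by controls: 0 for no effect and ±100 for the full control effect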
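Step one: seed cells (200 cells/uL, DMEM with 10% Nu serum, 1% pen-strep). Step two: 12-hour incubation at 37 deg C. Step three: pin 23 nL compound, incubate 24 hr. Step four: add luciferase reagent, read luminescence 12 min later.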
GLP1R ag = qHTS of GLP-1 Receptor Agonists. Glucagon-like peptide 1 receptor (Homo sapiens), P43220. HEK293 GLP-1R CRE-luciferase, luminescence, 4-6 h; cells express a hypersensitive GLP-1R form. Potency, µM (titrated, usually from 45.6 µM), without a hit: at the highest dose activation, most hits filed as activators. 380,000 tested, 0.007% active. AID 624172, 2012; note: % of control where 0% means no effect
Target sequence (P43220 whole entry, looked up): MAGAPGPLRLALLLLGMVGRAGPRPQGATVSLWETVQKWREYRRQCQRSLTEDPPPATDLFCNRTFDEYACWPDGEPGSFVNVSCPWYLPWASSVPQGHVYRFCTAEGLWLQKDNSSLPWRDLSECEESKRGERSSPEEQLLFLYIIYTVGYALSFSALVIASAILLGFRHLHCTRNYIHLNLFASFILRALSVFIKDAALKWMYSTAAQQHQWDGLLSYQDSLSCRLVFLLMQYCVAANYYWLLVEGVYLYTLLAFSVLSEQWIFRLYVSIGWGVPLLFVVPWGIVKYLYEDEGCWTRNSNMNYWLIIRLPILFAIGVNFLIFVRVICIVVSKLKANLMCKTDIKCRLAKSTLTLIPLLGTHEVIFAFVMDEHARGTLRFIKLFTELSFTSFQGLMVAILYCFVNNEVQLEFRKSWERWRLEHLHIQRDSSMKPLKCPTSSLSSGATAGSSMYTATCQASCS
PTHR1 agonist = qHTS for PTHR1 Agonists: Primary Screen | Potency, µM (titrated, usually from 115 µM), without a hit: at the highest dose activation, usual class: activators | 410,000 tested, 0.075% active | HEK293 GP2 PTHR1 cells, GloSensor cAMP luminescence, 1 h; note: nearly all actives have a fitted effect of over 55% in size
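HEK-293-derived GP2 cells expressing PTHR1 and a GloSensor cAMP reporter, 3,000/well, plated overnight, given luciferin plus IBMX (each 0.5 mM as added) for 1 h at 37 °C, then compound for 1 h at 37 °C. Luminescence was read after 15 min at room temperature.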
GLP-1R inv ag = qHTS of GLP-1 Receptor Inverse Agonists (Inhibition Mode) | Potency, µM (highest dose often 38.3 µM), for inactives: at the highest dose activity change, negative = inhibition, usual class: inhibitors | HEK293 GLP-1R CRE-luciferase, luminescence, 24 h; GLP-1R form is constitutively active | Glucagon-like peptide 1 receptor (Homo sapiens), P43220 | 410,000 tested, 1.6% active; note: % is set by controls: 0 for no effect and ±100 for the full control effect; nearly all actives have a fitted effect of over 55% in size
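Readout was luciferase luminescence, measured 12 min after detection reagent at room temperature. Beforehand, GLP-1R reporter HEK293 cells had sat 12 h, then received compounds for 24 hr at 37 deg C.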
* marks the source's active call; other numbers are inactive results; i = inactive; ? = inconclusive; nt = no result shown; [ ] = another dose, or the depositor's remark. Compounds with a hit are over-represented: about 1.7% of the library has one in this group of screens. Calls come from the whole dose curve; as a rule, active = well fitted curve in the direction sought with a large enough effect; inconclusive = small, poorly fitted or top-dose-only effect, or another doubt; inactive = no such curve, though single readings can be large; an effect the other way counts as inactive or inconclusive. Potency is the fitted concentration of half-maximal effect.

SMILES | GLP1R cytotox | GLP1R ag | PTHR1 agonist | GLP-1R inv ag
COC(=O)c1ccccc1NC(=O)c1ncoc1-c1ccco1 | -3% | nt | 10% | 17%
O=C(CN(c1cccc(Br)c1)S(=O)(=O)c1ccccc1)N1CCc2ccccc2C1 | 4% | nt | -16% | 10µM*
COc1ccc(/C=N/NC(=O)c2cc(C(C)(C)C)[nH]n2)cc1COc1ccc(F)cc1F | ? | -6% | -28% | 6.3µM*
O=C1N(c2ccccc2)C(c2ccc(Cl)cc2)N2CCCN12 (centres undefined) | -8% | 0% | -7% | ?
O=C(NNC1=C(C(=O)C(F)(F)F)CCC1)c1cccc(Cl)c1 | ? | 1% | -25%[57.5 µM] | 2.8µM*
O=C(NC1CCN(C(=O)N2c3ccccc3Sc3ccccc32)CC1)c1ccccc1Cl | -1% | -3% | -68% | 10µM*
COC(=O)C1(C)CCCC2(C)C3CCC(C(C)C)C(CO)C3C(CO)CC12 (centres undefined) | ? | 0% | -45% | 10µM*
COCCCNC(=O)c1ccc(-n2c(-c3ccccc3)cc3c2CCC(C)C3)cc1 (centres undefined) | -22% | nt | ? | 10µM*
CC(=O)O[C@]1(C(=O)CO)[C@@H](C)C[C@H]2[C@@H]3CCC4=CC(=O)C=C[C@]4(C)[C@@]3(F)[C@@H](O)C[C@]21C | nt | 5% | nt | nt
Cc1cc(S(=O)(=O)Nc2ccc(-c3ccc(N4CCCCC4)nn3)cc2)c(C)cc1Cl | -13% | nt | i | 7.1µM*
COc1ccc(OC)c(-c2cc(C3CCN(c4ncccc4[N+](=O)[O-])CC3)[nH]n2)c1 | -51% | 13% | -13%[57.5 µM] | ?
C[C@H](CN1c2ccccc2Sc2cccnc21)N(C)C | nt | 1% | nt | nt
COc1ccccc1N1CCN(C(=O)CCn2cnc3onc(-c4ccc(F)cc4)c3c2=O)CC1 | 1% | nt | i | -1%
CC(C)CCNC(=O)CN1C(=O)CCn2nc(-c3cn(C)c4ccccc34)cc21 | -12% | nt | -21% | 3%
O=C(NC(NC(=S)Nc1ccccc1Cl)C(Cl)(Cl)Cl)c1cccc(Cl)c1 (centres undefined) | -4% | -40% | -28% | 2.8µM*
CCN(Cc1ccc(C#CCCO)cc1)CC1CCCN(CCc2cccc(F)c2)C1 (centres undefined) | -24% | 1% | 4% | 10µM*
CCOc1ccccc1-c1noc(CSc2nnc(-c3ccccc3)n2-c2ccc(OC)cc2)n1 | 1% | nt | i | 3%
Fc1ccc(-n2ncc3c(NCCC4=CCCCC4)ncnc32)cc1 | -3% | nt | -5% | 17%
CN(C(=O)CC(=O)Nc1ccc2nc3n(c(=O)c2c1)CCCCC3)c1ccccc1F | 7% | nt | i | 8%
CCOC(=O)c1c(C)[nH]c(N=Nc2ccccc2)c1C | ? | 11% | i | 10µM*
CCn1cc(CN2CCCC(C(=O)c3ccc(-c4ccccc4)cc3)C2)cn1 (centres undefined) | -27% | 10% | -4% | 8.9µM*
CC1=C(c2ccc(C)cc2)S(=O)(=O)NC1=NCCCN1CCN(c2ccccc2F)CC1 | -16% | nt | i | ?
Cc1nnc2c(N3CCN(c4ccc(F)cc4)CC3)nc3ccc(C(=O)c4ccccc4)cc3n12 | -7% | nt | -3% | 7%
O=C(NC12CC3CC(CC(C3)C1)C2)N1CCN(c2nc(-c3ccccc3)cs2)CC1 | 1% | -10% | -28%[57.5 µM] | 3.2µM*
COc1ccc(Cl)cc1NC(=O)CN(C)C(=O)c1sc2ccccc2c1Cl | -33% | 21% | -17% | 5.6µM*
SMILES | GLP1R cytotox | GLP1R ag | PTHR1 agonist | GLP-1R inv ag
CCC(Sc1nc2nccnc2c(=O)n1Cc1ccc(C)cc1)C(=O)NC1CCCCC1 (centres undefined) | -6% | nt | i | 8%
COc1cccc(CNS(=O)(=O)c2ccc3c(c2)C(C(C)C)C(=O)N3)c1 (centres undefined) | -1% | nt | -22% | -13%
COc1ccc(C(CNC(=O)c2oc3c(Cl)cccc3c2C)N2CCCC2)cc1 (centres undefined) | ? | 23% | -59% | 10µM*
Cc1ccc(C)n1-n1c(C)nc2sc3c(c2c1=O)CCCCC3 | -13% | 2% | -3%[57.5 µM] | 11µM*
CCN1C(=O)c2ccccc2S(=O)c2ccc(C(=O)N3CCN(c4ccc(F)cc4)CC3)cc21 (centres undefined) | 8% | 0% | -11% | 10%
CC(C)c1ccc(NC(=O)N2CCN(S(=O)(=O)c3ccccc3)CC2)cc1 | -6% | 4% | -26% | 5.6µM*
COc1ccc(-c2csc(N(CCCN(C)C)C(=O)c3ccccc3Cl)n2)cc1 | ? | -5% | i | ?
Cc1ccc2c(Br)cc(Br)c(O)c2n1 | nt | 19% | nt | nt
CCOC(=O)c1c(C)[nH]c(C)c1C(=O)CSc1nc2ccccc2n1CC | -22% | 7% | -21% | -18%
OCC1(O)OC[C@@H](O)[C@H](O)[C@@H]1O (some centres undefined) | nt | 2% | nt | nt
OCOCCCn1c(C2CCCN2c2nc(-c3ccc(F)cc3)cs2)nc2cc(Cl)c(N3CCCCC3)cc21 (centres undefined) | -39% | -4% | -20% | 7.9µM*
CCN1CCN(c2cc(C)c3cc(NC(=O)/C=C/c4ccc(OCCC(C)C)cc4)ccc3n2)CC1 | -1% | nt | i | 3%
O=C(C1=C[C@@H](c2ccc(C(F)(F)F)cc2)C[C@@H](OCc2ccc(CO)cc2)O1)N1CCN(Cc2ccc3c(c2)OCO3)CC1 | -2% | -2% | -29% | -16%
COc1ccc(S(=O)(=O)c2cn(Cc3ccccc3)c3cc(N4CCCC4)c(F)cc3c2=O)cc1 | -4% | nt | -22% | 8%
COc1c(C)cc(S(=O)(=O)Nc2cccc(-c3ccc(N4CCOCC4)nn3)c2)c(C)c1C | -29% | nt | -43% | ?
CCOc1cc(/C=N/N=C/c2ccc(O)c(OCC)c2)ccc1O | -24% | 15% | i | 5%
Cc1c(Cl)cccc1NC(=S)N=Nc1c(O)n(CN2CCOCC2)c2ccccc12 | 1.4µM* | 8% | -23% | ?
CC1CN(C(=O)CCC(=O)NCc2ccc(F)cc2)c2cc(Cl)ccc2O1 (centres undefined) | 3% | nt | 24% | 2%
COc1cccc(CN(Cc2ccco2)C(c2ccc(F)cc2)c2nnnn2C(C)(C)C)c1 (centres undefined) | 3% | -28% | -13%[57.5 µM] | 10µM*
Cc1ccc(N(CC(=O)Nc2ccc(Cl)cc2)S(=O)(=O)c2cccc3nonc23)cc1 | -17% | -4% | -14% | 10µM*
Cc1ccccc1C(=O)N1CCC(C(=O)Nc2nc3ccc(F)cc3s2)CC1 | -5% | -7% | -35% | 10µM*
CCSc1ccccc1C(=O)Nc1ccc(-c2nc3ccccc3s2)c(O)c1 | 1% | nt | 9% | 9%
CC1CCN(C(=O)CSc2nnc(NC(=O)Nc3ccccc3)s2)CC1 | 0% | nt | -24% | 7%
CCN1CCN(c2ccc(NC(=O)c3ccc4c(c3)OCCO4)cc2C)CC1 | -5% | 7% | -19% | 6.3µM*

Assay outcomes (PubChem)
